Results: PubChem BioAssay
Active and inactive are the calls of the source. Unless noted, no stated cut-off is given here; in the data, active means inhibition above about 30%; inactive means the rest.

Experiments:
[1] = reducers of endogenous Her2 protein level, primary screen, SKBR3 breast tumor cells, AlphaScreen, ATP viability (AID 461;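 active means Her2 level under about 52% in both replicate screens, with viability over 70% of control, limit read from the data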;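 on Her2 level: lower value means less Her2 protein in the cells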;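 on viability: percent of carrier control wells set as 100% viability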); conditions: 18-24 h, measured here: SKBR3 viability, ATP luminescence, at 10 µM
[2] = target: Receptor tyrosine-protein kinase erbB-2 (Homo sapiens) (UniProt P04626); test: as above; conditions: 18-24 h, at 10 µM, stronger effect = lower value
Chain of Receptor tyrosine-protein kinase erbB-2 (Homo sapiens) (P04626 whole entry, looked up): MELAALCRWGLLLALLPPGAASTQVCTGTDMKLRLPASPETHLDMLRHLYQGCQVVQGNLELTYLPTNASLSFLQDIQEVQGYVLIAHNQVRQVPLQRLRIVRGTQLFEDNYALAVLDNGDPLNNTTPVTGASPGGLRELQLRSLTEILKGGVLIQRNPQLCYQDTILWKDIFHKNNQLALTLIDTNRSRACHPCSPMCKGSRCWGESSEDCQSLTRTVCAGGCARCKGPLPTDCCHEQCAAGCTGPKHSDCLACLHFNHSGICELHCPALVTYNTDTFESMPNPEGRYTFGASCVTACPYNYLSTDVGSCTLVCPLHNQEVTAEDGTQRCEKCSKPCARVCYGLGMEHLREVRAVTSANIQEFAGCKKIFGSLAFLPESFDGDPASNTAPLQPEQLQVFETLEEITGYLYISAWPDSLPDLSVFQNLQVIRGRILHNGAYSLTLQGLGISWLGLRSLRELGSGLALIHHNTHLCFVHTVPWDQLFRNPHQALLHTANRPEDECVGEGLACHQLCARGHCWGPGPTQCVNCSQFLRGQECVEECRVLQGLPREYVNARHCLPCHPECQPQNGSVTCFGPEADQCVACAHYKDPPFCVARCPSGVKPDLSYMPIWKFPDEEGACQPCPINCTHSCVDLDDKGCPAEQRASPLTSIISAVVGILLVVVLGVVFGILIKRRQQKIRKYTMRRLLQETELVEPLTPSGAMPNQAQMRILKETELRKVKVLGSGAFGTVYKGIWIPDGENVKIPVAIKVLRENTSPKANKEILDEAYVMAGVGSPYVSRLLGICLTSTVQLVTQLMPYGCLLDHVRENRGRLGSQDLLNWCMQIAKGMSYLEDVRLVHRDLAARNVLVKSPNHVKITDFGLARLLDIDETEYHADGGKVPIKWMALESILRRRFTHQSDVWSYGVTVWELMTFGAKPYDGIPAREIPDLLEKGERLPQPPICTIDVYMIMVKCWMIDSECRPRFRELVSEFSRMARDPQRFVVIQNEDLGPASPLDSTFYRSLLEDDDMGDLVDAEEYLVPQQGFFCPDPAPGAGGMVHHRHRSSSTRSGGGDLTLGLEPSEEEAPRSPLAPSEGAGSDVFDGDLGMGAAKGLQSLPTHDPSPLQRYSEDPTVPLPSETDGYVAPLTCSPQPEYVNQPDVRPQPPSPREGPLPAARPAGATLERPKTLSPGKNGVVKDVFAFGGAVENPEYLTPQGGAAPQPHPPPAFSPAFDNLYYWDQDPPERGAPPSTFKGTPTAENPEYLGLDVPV

[3] = SK-BR-3 cell growth inhibitors, pilot screen, 24 h, human (AID 572;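 active means viability at or below 10% of carrier control in both of two separate runs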;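 further: compound exposure lasted between 18 and 24 h rather than exactly 24 h; 100% = carrier-treated control wells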); conditions: SK-BR-3 viability, CellTiter-Glo luminescence, at 10 µM, stronger effect = lower value
[4] = growth inhibitors of H69AR lung tumor, primary screen, human, duplicate replicates (AID 580;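 active means viability at or under a set limit in both replicates, limit being median viability minus 3 SD, cut at about 48% in these data, passing the limit was not always enough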;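 further: 100% = mean luminescence of untreated wells and 0% = no signal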); conditions: H69AR lung tumor cells viability, ATP luminescence, 72 h; at 10 µM; stronger effect = lower value
[5] = reversal of MRP1-mediated doxorubicin resistance, pilot screen, H69AR cells, doxorubicin co-treatment (AID 601;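 active means viability loss from added drug above about 55%, and viability with drug at most 40%, in both replicates, limit read from the data, passing the limit was not always enough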); conditions: CellTiter-Glo, 72 h, at 10 µM; for differential viability (reversal): stronger effect = higher value
[6] = 384-well plate pilot, post-Golgi transport modulator project, inhibition of yeast transport mutant growth (AID 636; in the data active means inhibition above about 31%); conditions: absorbance 615 nm, about 18 h, stronger effect = higher value
[7] = growth suppression of yeast trafficking mutant, preliminary HTS, modulators of trafficking downstream of Golgi apparatus project, 1536-format plate, OD 615 nm (AID 637); conditions: yeast transport mutant growth, absorbance 615 nm, 18 h; stronger effect = higher value
[8] = H69AR cells + 2 uM doxorubicin, measured here: viability with 2 uM doxorubicin, stronger effect = lower value
[9] = H69AR cells, compound alone cytotoxicity

Row | Structure (SMILES) | viability [1] | Her2 level [2] | viability [3] | viability [4] | differential viability (reversal) ([5]; H69AR cells + 2 uM doxorubicin) | viability [5, 8] | viability [5, 9] | inhibition [6] | inhibition [7]
1 | Oc1c(Cl)cc(Cl)c2c1NCCC2 | 71.5% | 65% (inactive) | 71.5% (inactive) | 68.8% (inactive) | -11.9% (inactive) | 80.7% | 68.8% | -2.63% (inactive) | -2.7% (inactive)
2 | CCOC(=O)c1cnn(-c2sc(C(=O)OCC)c(C)c2C(=O)OCC)c1N | 95% | 93.5% (inactive) | 95% (inactive) | 15.8% (active) | -25.8% (inactive) | 41.6% | 15.8% | 0.27% (inactive) | -4.6% (inactive)
3 | Cc1ccc2c(c1)-c1c(cnn1CC(=O)Nc1ccccc1N1CCN(C)CC1)CO2 | 93.5% | 84% (inactive) | 93.5% (inactive) | 85.2% (inactive) | 4.26% (inactive) | 80.9% | 85.2% | -1.2% (inactive) | -3.28% (inactive)
4 | O=C(CC(=O)c1cc(Cl)ccc1O)c1ccccc1 | 131% | 89% (inactive) | 131% (inactive) | 11.4% (active) | -9.6% (inactive) | 21% | 11.4% | 94.7% (active) | 61.3% (active)
5 | O=S(=O)(Nc1ccc2c(c1)OCO2)c1ccc(Br)s1 | 92% | 79% (inactive) | 92% (inactive) | 96.8% (inactive) | 0.44% (inactive) | 96.3% | 96.8% | -4.47% (inactive) | -10.7% (inactive)
6 | Cn1c(-c2ccc(C(C)(C)C)cc2)n[nH]c1=S | 106% | 106% (inactive) | 106% (inactive) | 82.1% (inactive) | 1.74% (inactive) | 80.4% | 82.1% | -4.68% (inactive) | -2.13% (inactive)
7 | CSc1nc(N2CCOCC2)c2c(c1C#N)CCCCC2 | 112% | 96% (inactive) | 112% (inactive) | 86.8% (inactive) | 12.9% (inactive) | 73.9% | 86.8% | 0.79% (inactive) | 17.9% (inactive)
8 | COc1ccc(-c2n[nH]c(C)c2-c2ccc(Cl)cc2)c(O)c1OC | 83.5% | 109% (inactive) | 83.5% (inactive) | 23.2% (active) | -10.6% (inactive) | 33.8% | 23.2% | -0.92% (inactive) | 4.26% (inactive)
9 | c1ccc(CN2CCN(c3ncnc4c3[nH]c3ccccc34)CC2)cc1 | 121% | 47% (active) | 121% (inactive) | 60.6% (inactive) | -22.6% (inactive) | 83.2% | 60.6% | -6% (inactive) | 2.1% (inactive)
10 | O=C(Cn1nc(-c2ccc(Cl)cc2)ccc1=O)NCCCN1CCN(Cc2ccccc2)CC1 | 75% | 106% (inactive) | 75% (inactive) | 90.1% (inactive) | -3.28% (inactive) | 93.4% | 90.1% | -0.26% (inactive) | -3.55% (inactive)
11 | O=c1c2ccccc2nc(SCc2nnc(-c3ccccc3Br)o2)n1-c1ccccc1 | 77% | 95.5% (inactive) | 77% (inactive) | 84.2% (inactive) | -3.29% (inactive) | 87.5% | 84.2% | -0.27% (inactive) | 3.77% (inactive)
12 | CCOC(=O)C1=C(N)c2ccccc2CC1C(C)C (stereo not drawn) | 85.5% | 78% (inactive) | 85.5% (inactive) | 72% (inactive) | -4.15% (inactive) | 76.1% | 72% | -5.34% (inactive) | -1.9% (inactive)
13 | COc1ccccc1NC(=O)Cn1nnc(-c2ccccc2NC(=O)c2ccco2)n1 | 91.5% | 72.5% (inactive) | 91.5% (inactive) | 6.73% (active) | -4.18% (inactive) | 10.9% | 6.73% | -5.41% (inactive) | 0.66% (inactive)
14 | CCn1c(SCc2nc(-c3cccs3)no2)nnc1-c1c[nH]c2ccccc12 | 99% | 65.5% (inactive) | 99% (inactive) | 78.8% (inactive) | 4.39% (inactive) | 74.4% | 78.8% | -5.26% (inactive) | -5.67% (inactive)
15 | COc1ccc(Cn2nnnc2C(c2cccnc2)N2CCN(c3ccc(O)cc3)CC2)cc1 (stereo not drawn) | 99.5% | 89.5% (inactive) | 99.5% (inactive) | 82.5% (inactive) | -10.7% (inactive) | 93.2% | 82.5% | -6.4% (inactive) | 4.19% (inactive)
16 | CCOC(=O)c1c(C)oc2c1c(C=NCc1ccccn1)c(O)c1ccccc12 | 154% | 22% (active) | 154% (inactive) | 16.5% (active) | 6.13% (inactive) | 10.3% | 16.5% | -8.38% (inactive) | 3.67% (inactive)
17 | Nc1ncnc2oc(-c3ccco3)c(-c3ccco3)c12 | 96.5% | 77% (inactive) | 96.5% (inactive) | 75.7% (inactive) | 7.29% (inactive) | 68.4% | 75.7% | -0.13% (inactive) | -4.03% (inactive)
